Experimental data taken from PubChem BioAssay (NCATS).
Results filed as inconclusive are left out. Active and inactive are the calls of the source. Calls come from the whole dose curve; as a rule, active = well fitted inhibition curve with a large enough effect; inconclusive = small, poorly fitted or top-dose-only effect; inactive = flat fitted curve, though single readings scatter. *1 amine or outer side, *2 acyl side, *3 side chain or, on linkers, in order; H or OH if unused. Where a SMILES comes first, the peptide text is derived from it. [ ]: non-standard residue; d: D form. The star is where a group is joined. ξ: configuration not given here. X9 = CCC(C)(N*)C(=O)C1CC[C@@H](C(=O)N[C@@H](Cc2ccccc2)C(=O)NCC(=O)O)N1; X8 = O=C([C@@H]1CC(O)CN1[*:1])[*:2]; aIle = CC[C@@H](C)[C@H](N)C(=O)O; Thr(3ξ) = CC(O)[C@H](N)C(=O)O; βNA = c1ccc2cc(N*)ccc2c1; Cbz = O=C(OCc1ccccc1)*; ξIva = CCC(C)(N)C(=O)O; Aib = CC(C)(N)C(=O)O

How the values were obtained:
[1] = tested on: CRL-7250; experiment: Cytotoxic Profiling of Annotated Libraries Using Quantitative High-Throughput Screening (AID 1296008); details: Five cell lines viability, CellTiter-Glo ATP luminescence, 48-72 h; max response: stronger effect = lower value; for max response: % is set by controls: 0 for no effect and ±100 for the full control effect
Procedure, shortened: (§1)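 Cytotoxicity was measured as CellTiter-Glo ATP luminescence, read after 10 min at room temperature. Compound treatment of the cells lasted 48 or 72 hr at 37 degrees Celsius in a qHTS format.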

[2] = tested on: HEK293; experiment: as above; details: Five cell lines viability, CellTiter-Glo ATP luminescence, 48-72 h; max response: stronger effect = lower value
Procedure, shortened: as §1

[3] = tested on: HaCat; experiment: as above; details: Five cell lines viability, CellTiter-Glo ATP luminescence, 48-72 h; max response: stronger effect = lower value
Procedure, shortened: as §1

[4] = tested on: KB-3-1; experiment: as above; details: Five cell lines viability, CellTiter-Glo ATP luminescence, 48-72 h; max response: stronger effect = lower value
Procedure, shortened: as §1

[5] = tested on: NIH3T3; experiment: as above; details: Five cell lines viability, CellTiter-Glo ATP luminescence, 48-72 h; max response: stronger effect = lower value
Procedure, shortened: as §1

[6] = tested on: NIH3T3; experiment: qHTS assay to identify novel small-molecules to repurpose for Merkel cell carcinoma treatment (AID 1296009); details: MCC and control cell lines, CellTiter-Glo viability, 72 h; at 44.8 µM (top of the series) unless noted
Procedure, shortened: (§2)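 Cell viability measured by CellTiter-Glo following 72 hr compound treatment at 37 degree celsius, with NPC and MIPE libraries tested in 8- and 11-point concentration series.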

[7] = tested on: TAB165; experiment: qHTS profiling for inhibitors of Plasmodium falciparum proliferation (AID 504749);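 note: 0% = DMSO vehicle and full inhibition = artemisinin control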; details: P. falciparum in erythrocytes, SYBR Green DNA, 72 h; series mostly up to 28.7 µM
Procedure, shortened: (§3)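 In a 72 h erythrocytic culture (37 C, humidified, 5% CO2) at 2.5% hematocrit and 0.3% starting parasitemia, compounds were tested; SYBR Green I in detergent lysis buffer stained parasite DNA overnight.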

[8] = tested on: W2; experiment: as above; details: P. falciparum in erythrocytes, SYBR Green DNA, 72 h; series mostly up to 28.7 µM
Procedure, shortened: as §3

[9] = tested on: HACAT; experiment: qHTS assay to identify novel small-molecules to repurpose for Merkel cell carcinoma treatment (AID 1296009); details: MCC and control cell lines, CellTiter-Glo viability, 72 h; at 44.8 µM (top of the series) unless noted
Procedure, shortened: as §2

[10] = tested on: HEK293T; experiment: as above; details: MCC and control cell lines, CellTiter-Glo viability, 72 h; at 44.8 µM (top of the series) unless noted
Procedure, shortened: as §2

Measured: max response
Note: nearly all actives have a fitted effect of over 60% in size.

COC(=O)c1ccc(OC)cc1O[C@@H]1O[C@H](CO[C@@H]2OC[C@@H](O)[C@H](O)[C@H]2O)[C@@H](O)[C@H](O)[C@H]1O
inactive: [1] -0.542% | [2] -1.51% | [3] -6.53% | [4] | [5] | [6] inactive [at 17.4 µM]

CN1CCc2cc(Cl)c(O)cc2[C@@H](c2cccc3c2OCC3)C1
inactive: [1] | [2] -11.4% | [3] -1.65% | [4] -4.72% | [5] | [6]

CC1=C2C3OC(=O)C(C)C3(O)CCC2(C)CCC1 (stereo unspecified)
inactive: [1] 4.24% | [2] 2.89% | [3] 0.93% | [4] 2.02% | [5] | [6]

CCOC(=O)C(CCc1ccccc1)NC(C)C(=O)N1Cc2ccccc2CC1C(=O)O (stereo unspecified)
inactive: [7] | [8] | [1] -6.01% | [2] -4.89% | [3] -10.9% | [4] -4.78% | [5] | [6]

C=C1C(OC(C)=O)CCC2(C)CC3(O)OC(=O)C(C)=C3CC12 (stereo unspecified)
inactive: [1] | [2] -4.29% | [3] -1.9% | [4] | [5] | [6]

C/C(=C\C1CCC(C)C2CCC3(C)OC123)C(=O)O (stereo unspecified)
inactive: [1] -0.564% | [2] -3.45% | [3] 4.2% | [4] 8.09% | [5] | [6]

COc1cc(C(C)=O)ccc1O[C@@H]1O[C@H](CO[C@@H]2OC[C@@H](O)[C@H](O)[C@H]2O)[C@@H](O)[C@H](O)[C@H]1O
inactive: [1] 0.428% | [2] -0.597% | [3] -2.37% | [4] 7.17% | [5] | [6] inactive [at 17.4 µM]

O=C(O)C(Cc1ccccc1)NC(=O)C1CCCN1 (stereo not drawn) (H-Pro-Phe-OH; configuration not given here)
inactive: [1] -5.01% | [2] 0.403% | [3] -6.92% | [4] | [5] | [6]

COc1ccc(-n2c(SCC#N)nc3sc4c(c3c2=O)CCCC4)cc1
inactive: [1] 1.37% | [3] | [4] 9.32% | [5] 4.07% | [9]

NC(N)=NCCC[C@H](NC(=O)c1sccc1NS(=O)(=O)c1cccc2nsnc12)C(=O)O
inactive: [1] | [3] -1.15% | [4] | [5] | [6]

CC(C)CC(NC(=O)OCc1ccccc1)C(=O)NC(CC(C)C)C(=O)NC(CCC(=O)O)C(=O)Nc1ccc2ccccc2c1 (stereo not drawn) (Cbz-Leu-Leu-Glu-βNA; configuration not given here)
inactive: [1] -12.3% | [3] | [4] | [5] | [9] | [6]

COc1cccc(CNc2ccc(S(=O)(=O)Nc3nc4ccccc4s3)cc2)c1O
inactive: [1] 0.252% | [3] -8.64% | [4] 7.86% | [5] -2.92% | [10]

CC1CC=C2C1CC1(O)C(=O)CC2(C)C1(C)CO (stereo unspecified)
inactive: [1] | [3] 4.08% | [4] | [5] | [6]

CC(=O)OC1CCC2(C)C(CCC3(C)C2CC=C2C4CC(C)(C)CCC4(C)CCC23C)C1(C)C(=O)O (stereo unspecified)
inactive: [1] -8.32% | [3] -5.03% | [4] 3% | [5] 3.68% | [10] inactive [at 17.4 µM]

CC[C@@H](C)[C@H](NC(=O)C(C)(C)NC(=O)[C@H](CCC(N)=O)NC(=O)C(C)(CC)NC(=O)[C@H](Cc1c[nH]c2ccccc12)NC(C)=O)C(=O)N[C@H](C(=O)NC(C)(C)C(=O)N[C@@H](CC(C)C)C(=O)NC(C)(C)C(=O)N1CCC[C@H]1C(=O)N[C@@H](CCC(N)=O)C(=O)NC(C)(C)C(=O)N1CC(O)C[C@H]1C(=O)NC(C)(CC)C(=O)C1CC[C@@H](C(=O)N[C@@H](Cc2ccccc2)C(=O)NCC(=O)O)N1)C(C)O (stereo partly specified) (Ac-W[ξIva]Q[Aib][aIle][Thr(3ξ)][Aib]L[Aib]PQ[Aib][X8]-X9)
inactive: [1] -9.43% | [3] inactive; activator | [4] -1.3% | [5] -1.9% | [9] inactive; activator [at 4.96 µM]
